KB-V1 cytotox: qHTS assay for MDR1-selective chemotherapeutics: Primary screen using the drug-selected MDR subline cells KB-V1; KB-V1 MDR cells viability, CellTiter-Glo, 72 h; hit rate 3.4% among 400,000; AID 1347076, 2019; Potency, µM (doses to about 46.1 µM), hits mostly cytotoxic; further: on the % scale 0 is the no-effect control and ±100 the full control effect; nearly all actives have a fitted effect of over 60% in size
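qHTS viability screen in drug-selected KB-V1 MDR cells: 72 h compound treatment at 37 degrees C, ATP luminescence end point.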
KB-3-1 tox: qHTS assay for MDR1-selective chemotherapeutics: Primary screen using the parental adenocarcinoma cell KB-3-1; KB-3-1 viability, CellTiter-Glo ATP luminescence, 72 h; AID 1347075, 2019; hit rate 1.4% among 400,000; Potency, µM (doses to about 46.1 µM), most hits filed as cytotoxic; further: on the % scale 0 is the no-effect control and ±100 the full control effect; nearly all actives have a fitted effect of over 60% in size
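Cells are dispensed, compounds pinned in, plates held at 37 °C for 72 h, then CellTiter-Glo is added and luminescence read after 10 minutes. Cell line: parental KB-3-1 in phenol-red-free DMEM, 10% FBS.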
VP16 counter: VP16 counterscreen qHTS for inhibitors of ROR gamma transcriptional activity; Drosophila S2 Gal4-VP16 UAS-luciferase, luminescence, 20 h; Potency, µM (highest dose often 53.6 µM), for inactives: at the top dose activity, negative = inhibition, actives largely listed as inhibitors; hit rate 3.5% among 310,000; AID 2546, 2010;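 further: Gal4-VP16 expression switched on by copper sulfate through the metallothionein promoter; on the % scale 0 is the no-effect control and ±100 the full control effect; nearly all actives have a fitted effect of over 50% in size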
RORg inh: qHTS for inhibitors of ROR gamma transcriptional activity | Nuclear receptor ROR-gamma (Mus musculus), P51450 | Drosophila S2 Gal4-RORgamma UAS-luciferase reporter, 20 h | Potency, µM (top dose mostly 53.6 µM), without a hit: at the top dose activity change, negative = inhibition, usual class: inhibitors | hit rate 5.4% among 310,000; further: on the % scale 0 is the no-effect control and ±100 the full control effect; nearly all actives have a fitted effect of over 60% in size
Target sequence (P51450 whole entry, looked up, the tested form may be a part): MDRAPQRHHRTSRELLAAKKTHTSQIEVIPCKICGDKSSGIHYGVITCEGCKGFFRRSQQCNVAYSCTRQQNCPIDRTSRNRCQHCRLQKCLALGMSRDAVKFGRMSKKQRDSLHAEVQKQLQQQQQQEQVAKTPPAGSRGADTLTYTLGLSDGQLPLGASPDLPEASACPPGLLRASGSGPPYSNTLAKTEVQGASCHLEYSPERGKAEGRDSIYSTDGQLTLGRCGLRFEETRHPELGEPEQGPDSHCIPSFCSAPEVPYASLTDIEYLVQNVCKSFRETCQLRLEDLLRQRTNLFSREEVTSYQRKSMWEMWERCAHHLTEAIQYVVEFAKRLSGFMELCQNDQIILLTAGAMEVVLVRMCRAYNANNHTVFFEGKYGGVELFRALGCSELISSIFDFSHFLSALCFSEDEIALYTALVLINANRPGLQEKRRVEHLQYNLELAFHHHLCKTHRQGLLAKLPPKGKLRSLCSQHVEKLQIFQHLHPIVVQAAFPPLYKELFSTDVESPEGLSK
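In this cell-based reporter format, copper sulfate (700 uM final) drives Gal4–ROR gamma fusion expression from a metallothionein promoter in Drosophila Schneider cells; compounds preincubated 1 hr, reporter read after 20 hr at ambient temperature.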
SW480 rerep: A quantitative high throughput screen for small molecules that induce DNA re-replication in SW480 colon adenocarcinoma cells | AID 624297, 2012 | hit rate 1.8% among 340,000 | SW480 DNA re-replication, Hoechst DNA content imaging, 48 h | Potency, µM (highest dose often 46.1 µM), without a hit: top-dose re-replication activation, most hits filed as activators; further: % of control where 0% means no effect; nearly all actives have a fitted effect of over 55% in size
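Readout is total intensity of Hoechst-stained nuclei, excited at 405 nm and collected at 500-530 nm. Compound treatment lasted 48 hr at 37 C in 5% CO2 before staining.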
MCF10A rereplic: A quantitative high throughput screen for small molecules that induce DNA re-replication in MCF 10a normal breast cells; Potency, µM (titrated, usually from 46.1 µM), without a hit: at the highest dose activity, positive = re-replication, usual class: activators; MCF 10A DNA re-replication, Hoechst nuclear intensity, 48 h; hit rate 2.9% among 350,000; AID 624296, 2012; further: % of control where 0% means no effect; nearly all actives have a fitted effect of over 50% in size
* = called active by the depositor; i = inactive; ? = inconclusive; · = no result given; ! = not confirmed by another sample; [ ] = remark or other dose. Sampled rows, rich in hits. Any-hit rate of the full collection: about 10%. The call rests on the fitted dose curve; in most records, active means well fitted curve in the direction sought with a large enough effect; inconclusive means small, poorly fitted or top-dose-only effect, or another doubt; inactive means no such curve, though single readings can be large; an effect the other way counts as inactive or inconclusive. Potency means the concentration at half of the fitted maximal effect.

SMILES | KB-V1 cytotox | KB-3-1 tox | VP16 counter | RORg inh | SW480 rerep | MCF10A rereplic
O=C(Nc1cc(C(F)(F)F)ccc1-n1cncn1)c1ccc(Br)cc1 | ? | i | -20.0% | -28.6% | -2.4% | 0.6%
CCOC(=O)Nc1cccc(NC(=O)c2cc(OC)cc(OC)c2)c1 | ? | i | -18.8% | ? | -5.3% | -1.3%
O=C(Nc1ccc(Cl)cn1)c1ccc(-c2ccc(Cl)c(Cl)c2)o1 | i | i | · | · | 0.8% | 18.4µM*
Cc1ccc(F)c(C2C3C=CCCC3(C)C(=O)N2Cc2ccccc2)c1 (stereo not given) | · | · | 31.6µM* | ? | · | ·
COc1ccc(CC(=O)NNC2=Nc3cccc4cccc2c34)cc1 | i | i | -19.2% | 8.91µM* | 16.4µM* | 20.6µM*
Cn1cccc1/C=C1\SC(=S)N(NC(=O)c2ccc(F)cc2)C1=O | i | i | 15.8µM* | 30.3% | 4.0% | -3.3%
Cc1noc(C)c1COc1ccc(C(=O)NNC(=O)c2ccccc2)cc1 | 7.31µM* | 4.61µM* | · | · | 13µM* | 20.6µM*
COCCCN1C(=O)C(CC(=O)NCc2ccco2)CC(C(=O)N(C(C)C)C(C)C)=C1C (stereo not given) | i | i | · | · | · | ·
CCOC(=O)c1ccccc1NC(=S)N1CCC(C)CC1 | i | i | ? | 12.6µM* | -0.2% | 0.7%
CCCCc1ccc(NC(=O)CSc2nc(=O)n(CCN(CC)CC)c3c2CCCC3)cc1 | 25.9µM* | ? | · | · | ? | 25.6%
CCC(=O)Oc1ccc(C(=O)Nc2ccc3c(c2)C(=O)N(C2CCCCC2)C3=O)cc1 | ? | ? | ? | 10.3% | ? | 23.1µM*
Cc1cc(C)nc(N/N=C/C2=C(N3CCOCC3)C(=C\c3ccc(Cl)cc3)/CC2)n1 | i | ? | ? | 10µM* | ? | ?
Cn1nnc(NC(=S)NC(=O)c2cc3ccccc3o2)n1 | i | i | 6.31µM* | 1.12µM* | 6.3% | -8.4%
Cc1cccc2cc(C#N)c(NCCCn3ccnc3)nc12 | 14.6µM* | i | -8.5% | -35.2% | ? | ?
CCc1ccccc1NC(=O)CN(Cc1ccccc1)S(=O)(=O)c1ccc2nc(C)sc2c1 | i | i | · | · | · | ·
COc1ccc(N2CCN(c3ccnc4cc(Cl)ccc34)CC2)cc1 | ? | i | 3.4% | -13.5% | 3.2% | ?
COc1ccc(CNC(=S)NCc2ccc(OC)cc2)cc1 | i | i | -8.2%[10 µM] | 12.6µM* | -2.9% | -14.5%
Cc1ccc(NC(=O)c2ccc([N+](=O)[O-])o2)cc1C | i | 18.4µM* | -21.9% | 7.94µM* | ? | 9.2µM*
CC(C)Cc1nnc(NC(=O)c2cc(-c3ccncc3)nc3ccccc23)s1 | i | i | -24.6% | -30.9% | 6.2% | -13.7%
CCc1ccccc1NC(=O)Cn1nc(CC)n2c(cc3sccc32)c1=O | i | i | · | · | · | ·
Cc1ccccc1NC(=S)C1=C(O)c2sccc2N(C)S1(=O)=O | i | i | ? | ? | -10.9% | 2.3%
Cc1ccc(NC(=O)c2cc3c([nH]c2=O)CC(C)(C)CC3=O)cc1 | i | i | · | · | · | ·
Cc1cc(-c2ccccc2)n2nc(-c3cccc(Br)c3)cc2n1 | i | i | · | · | · | ·
Cc1ccc(NC(=O)C2CCCN(c3nnc(C)c4c(C)n(-c5ccccc5)nc34)C2)c(Cl)c1 (stereo not given) | i | i | · | · | · | ·
COC(=O)[C@@]12C[C@@H](CC(=O)NCCc3ccccc3OC)C(=O)N(Cc3cccc4ccccc34)C1=CCC(C)(C)C2 | 23.1µM* | ? | · | · | · | ·
SMILES | KB-V1 cytotox | KB-3-1 tox | VP16 counter | RORg inh | SW480 rerep | MCF10A rereplic
Cc1cccc(/C=N/NC(=O)c2ccc(Br)cc2)c1 | ? | i | -20.1% | 17.8µM* | -2.3% | ?
CN(C)CCNc1ccc2ncn3c4ccc(O)cc4c(=O)c1c23 | i | ? | · | · | ? | ?
CCc1ccccc1NC(=O)C1CCN(S(=O)(=O)c2ccc3[nH]c(=O)ccc3c2)CC1 | i | i | · | · | · | ·
CC(NC(=O)Nc1nnc(C(F)(F)F)s1)(C(F)(F)F)C(F)(F)F | i | 13µM* | 5.62µM* | 5.01µM* | ? | 11.6µM*
Cc1ccc(OCc2n[nH]c(=S)n2Cc2ccccc2)cc1 | i | i | 6.31µM* | 0.891µM* | -6.8% | -3.1%
COc1ccc(NC(=O)c2nc(S(=O)(=O)Cc3cccc(C)c3)ncc2Cl)c(OC)c1 | ? | i | 7.94µM* | ? | -4.7% | ?
O=S1(=O)N=C(Oc2ccccc2Br)c2ccccc21 | i | i | · | · | · | ·
Cn1nnnc1SCC(=O)Nc1nc(-c2ccccc2)c(-c2ccccc2)o1 | i | i | ? | 10µM* | -0.4% | ?
CCC(=O)OC1C2CC3=C4CC(=O)OC(c5ccoc5)[C@]4(C)CCC3[C@@](C)(C2=O)C(CC(=O)OC)C1(C)C (stereo not given in full) | · | · | 0.2% | -1.3% | · | ·
O=C(N/N=C/c1ccco1)c1cc(-c2cccc3ccccc23)n[nH]1 | i | i | -20.7% | ? | 3.7% | ?
COc1ccc(-c2cc(C(=O)NCCc3ccc(OC)c(OC)c3)c3c(-c4ccc(F)cc4)[nH]nc3n2)cc1 | i | i | · | · | · | ·
S=c1[nH]nc(COc2cccc3ccccc23)n1Cc1ccccc1 | i | i | ? | 3.16µM* | 3.4% | ?
COc1cc(C(=O)NCCOc2cc(C)ccc2C(C)C)cc(OC)c1OC | 16.4µM* | ? | ? | -30.0% | ? | ?
COc1ccc(S(=O)(=O)Nc2cc(C(C)C)c(O)cc2C)cc1 | i | i | ? | 15.8µM* | 2.3% | 5.0%
O=C(O)COc1ccccc1/C=C1\SC(=O)N(Cc2ccc(F)cc2)C1=O | i | i | 2.3% | 4.9% | -7.5% | 4.61µM*
O=C(c1ccc(-c2ccccc2)cc1)C1CCCN(C(=O)c2ccncc2)C1 (stereo not given) | i | i | -0.1% | -0.8% | 82.5% | -15.0%
NC(=S)N/N=C/c1ccc(OC(=O)c2cccnc2)cc1 | i | i | 9.2% | -42.5% | ? | 2.2%
COc1ccc(C=C2C=C(C(C)(C)C)C(=O)C(C(C)(C)C)=C2)cc1OC | ? | ? | 4.47µM* | 7.08µM* | ? | 20.6µM*
O=C(NCCCN1CCOCC1)c1ccc2c(c1)N(Cc1ccccc1F)C(=O)c1ccccc1S2=O (stereo not given) | ? | i | 7.3% | 14.6% | 28.9% | 2.6%
O=C(CCNC(=O)c1ccc(Br)cc1)NCCCN1CCOCC1 | i | i | · | · | -9.4% | 18.3%
